CYP2C19 inhib: blocks human cytochrome P450 2C19; P33261; CYP2C19 Supersomes, luciferin-H EGE luminescence, 30 min; inhibition, % at 5 µM; 96,000 compounds, 21% hits;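 active = CYP2C19 inhibition above a set limit at 5 µM in the primary screen, cut at about 50% in these data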;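 note: plate controls were negative control wells for no effect and 2.5 mM tranylcypromine positive control for full effect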
CYP2C19 act: increases human CYP2C19 enzyme activity | P33261 | recombinant CYP2C19, luciferin-H EGE luminescence; stronger effect = higher value; 0 = fully inhibited enzyme, 1 = untreated enzyme | activation factor at 5 µM | 96,000 tested, under 10 active;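 active = activation factor of at least 2 at 5 µM in the primary screen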;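 note: 0 = wells with 2.5 mM tranylcypromine and 1 = vehicle-only wells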
CYP2C9 inh: blocks human cytochrome P450 2C9; inhibition, % at 5 µM; CYP2C9 Supersomes, luciferin-H conversion, luminescence; 96,000 compounds, 20% hits;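 active = blocking of liver enzyme CYP2C9 beyond about 50% at 5 µM, limit read from the data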
Target sequence (P11712 whole entry, looked up): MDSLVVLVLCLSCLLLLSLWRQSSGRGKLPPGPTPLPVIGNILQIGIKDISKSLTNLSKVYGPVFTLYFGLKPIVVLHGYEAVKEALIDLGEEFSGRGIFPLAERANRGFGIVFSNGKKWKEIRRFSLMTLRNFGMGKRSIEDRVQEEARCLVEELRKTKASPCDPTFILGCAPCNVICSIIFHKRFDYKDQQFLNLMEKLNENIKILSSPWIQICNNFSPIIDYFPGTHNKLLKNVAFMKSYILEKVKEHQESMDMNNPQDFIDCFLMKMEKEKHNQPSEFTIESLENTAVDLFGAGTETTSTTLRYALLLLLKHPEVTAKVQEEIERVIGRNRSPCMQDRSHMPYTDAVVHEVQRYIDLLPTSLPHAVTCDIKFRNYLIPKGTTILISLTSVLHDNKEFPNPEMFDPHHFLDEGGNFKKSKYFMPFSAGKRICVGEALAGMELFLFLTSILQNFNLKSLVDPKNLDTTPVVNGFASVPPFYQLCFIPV
Measles CPE: protection of cells from measles virus; Measles virus-infected cells, CPE protection, absorbance; protection (pct of control), % at 4 µM; 140,000 compounds, 1.5% hits; in the data active = protection mostly above about 24%, no sharp cut-off; inactive = mostly below about 26%
CYP2C9 activ: increases human cytochrome P450 2C9 activity; activation factor at 5 µM; 96,000 compounds, 1.4% hits; AID 1024; recombinant CYP2C9, luciferin-H conversion, luminescence; stronger effect = higher value; factor 1 = untreated enzyme, 0 = blocked;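 active = activation factor of 2 or more for CYP2C9 at a 5 µM dose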;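 note: 0 = sulfaphenazole-blocked wells and 1 = vehicle-only wells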
* hit, by the source's call; / = no result given. In the library only some 22% were active in any assay of this set; here they are far more common.

SMILES | CYP2C19 inhib | CYP2C19 act | CYP2C9 inh | Measles CPE | CYP2C9 activ
CCc1nn(C(C)C(=O)NCCN2CCN(c3cccc(C)c3C)CC2)c(=O)c2cc3occc3n12 (configuration not stated) | 38 | 0.6 | -57 | 0 | 1.6
Cc1ccc(S(=O)(=O)Nc2c(C)nn(C)c2C)cc1 | 79* | 0.2 | 5 | 3 | 1
Cc1cc(C)c2c(=O)c3c(oc2c1)C(=O)N(CCO)C3c1cccc(O)c1 (configuration not stated) | 50* | 0.5 | 54* | 3 | 0.5
CCN(CC)S(=O)(=O)c1cccc(C(=O)OCc2cc(=O)n3nc(C)sc3n2)c1 | 23 | 0.8 | 55* | 7 | 0.4
O=C(Nc1cccc(O)c1)C(=O)Nc1ccccn1 | / | / | / | 8 | /
Cc1ccc2c(C(=O)CN3CCN(c4ccccc4)CC3)c(C)[nH]c2c1 | 13 | 0.9 | -30 | 4 | 1.3
Cc1cc(C)c(C#N)c(N2CCN(CCOc3ccc(Cl)cc3)CC2)n1 | 16 | 0.8 | 22 | 19 | 0.8
COc1ccc(-c2nnn(CC(=O)NCc3ccccc3)n2)cc1OC | / | / | / | 9 | /
COc1ccccc1N(CN1CCCC1=O)C(=O)c1c(F)cccc1Cl | 16 | 0.8 | 9 | 7 | 0.9
COC(=O)C1C(=O)NCC1c1ccccc1 (configuration not stated) | -6 | 1.1 | -23 | 10 | 1.2
CCOC(=O)c1ccc(NS(=O)(=O)c2cnc[nH]2)cc1 | 28 | 0.7 | 98* | 27 | 0
COc1ccc(CC(=O)OCC(=O)NC(=O)NC23CC4CC(CC(C4)C2)C3)cc1 | 32 | 0.7 | 66* | 3 | 0.3
COc1ccccc1N1C(=O)CC(N2CCc3ccccc32)C1=O (configuration not stated) | 91* | 0.1 | -5 | 7 | 1.1
Fc1cccc(Cl)c1/C=N/Nc1c(Cl)cncc1Cl | / | / | / | 13 | /
O=C(C1CCN(S(=O)(=O)c2cccc3cccnc23)CC1)N1CCc2ccccc21 | 43 | 0.6 | -112 | 12 | 2.1*
COc1ccc(N(CC(=O)NCc2ccco2)S(C)(=O)=O)cc1 | 46 | 0.5 | 19 | 3 | 0.8
O=C(NC1CCCCC1)c1ccc(CS(=O)(=O)Cc2ccccc2F)o1 | / | / | / | 9 | /
CCN(CC)CC(=O)Nc1c(Br)ccc2c1OCO2 | -2 | 1 | -4 | 6 | 1
Cc1ccc(C)c(NC(=O)CSc2nnc(C)c(=O)n2N)c1 | / | / | / | 9 | /
CN(C)CCCN(C(=O)c1cccs1)c1nc(-c2ccccc2)cs1 | 92* | 0.1 | 74* | 40* | 0.3
COc1ccc(-c2nc(S(=O)(=O)c3ccc(C)cc3)c(N3CCCC3)o2)cc1 | 14 | 0.9 | -1 | 8 | 1
O=C1c2ccccc2C(=O)N1CCCSc1nc2ccccc2o1 | 46 | 0.5 | 25 | 6 | 0.8
CC(C)NC(=O)c1ccccc1NC(=O)C1COc2ccccc2O1 (configuration not stated) | / | / | / | 4 | /
COc1ccc(C)cc1NC(=O)C1CCN(S(=O)(=O)c2cccc3cccnc23)CC1 | -7 | 1.1 | -174 | 6 | 2.7*
O=c1c2ccccc2nc(/C=C/c2c[nH]c3ccccc23)n1-c1ccc([N+](=O)[O-])cc1 | / | / | / | 32* | /
SMILES | CYP2C19 inhib | CYP2C19 act | CYP2C9 inh | Measles CPE | CYP2C9 activ
COCCCNC(=O)CN(Cc1ccc(Cl)cc1)S(C)(=O)=O | 58* | 0.4 | -2 | 6 | 1
O=C(c1ccc(F)cc1)N1CCN(C(=O)c2cccnc2)CC1 | 35 | 0.7 | 0 | 7 | 1
O=C(CSc1ccc(Cl)cc1)N1CCOCC1 | 74* | 0.3 | -17 | 6 | 1.2
O=C(CCCn1nnc(-c2cccnc2)n1)c1ccc(F)cc1 | 76* | 0.2 | 53* | 17 | 0.5
O=S(=O)(NCCc1csc(-c2cccnc2)n1)c1ccc(Cl)s1 | 80* | 0.2 | 83* | 23 | 0.2
O=C(NCc1ccc(N2CCCC2=O)cc1)Nc1cccc(Cl)c1 | 59* | 0.4 | 72* | 8 | 0.3
CC/C(Cc1ccccc1)=N/NC(=O)c1cccc(Br)c1 | / | / | / | 3 | /
COc1ccc(NC(=O)COC(=O)/C=C/c2ccc(OC)c(S(=O)(=O)N3CCOCC3)c2)cc1 | / | / | / | 4 | /
OC(CN1CCCCC1)CN1CCCCC1 | 2 | 1 | 8 | 31 | 0.9
COc1ccc(/C=N/NC(=O)CNC(=O)c2ccc(S(=O)(=O)N3CCOCC3)cc2)c(OC)c1 | / | / | / | 23 | /
O=C(NCc1ccccn1)c1ccc(CNS(=O)(=O)c2cccc(Cl)c2)cc1 | / | / | / | 27 | /
O=C(c1n[nH]c(=O)c2ccccc12)N1CCN(c2ccccc2Cl)CC1 | 23 | 0.8 | -5 | 3 | 1.1
COC(=O)C1=C(C)NC2=C(C(=O)CC(C)(C)C2)C1c1ccccn1 (configuration not stated) | / | / | / | 15 | /
Cc1ccccc1N(C(=O)Cn1nnc(-c2cccs2)n1)C(C(=O)NCCC(C)C)c1ccco1 (configuration not stated) | 60* | 0.4 | 84* | 9 | 0.2
COc1ccc(CNC(=O)CSCc2cnn(-c3ccccc3)c2-n2cccc2)cc1 | 96* | 0 | 98* | 3 | 0
O=C1c2ccccc2C(=O)N1CCCc1nc(-c2ccccn2)no1 | -18 | 1.2 | -11 | 21 | 1.1
CCCCN1CC2([N+](=O)[O-])C=CC(=O)C([N+](=O)[O-])(C1)C2CC(=O)c1ccccc1 (configuration not stated) | / | / | / | 6 | /
COc1ccc(N(CC(=O)Nc2ccccc2SC)S(C)(=O)=O)cc1OC | 14 | 0.9 | 25 | 8 | 0.8
CCCCNC(=O)OC(C)CNC(=O)Oc1cccc(C)c1 (configuration not stated) | 22 | 0.8 | 10 | 43* | 0.9
O=C(CSc1nncs1)NCc1ccc2c(c1)OCO2 | 59* | 0.4 | 14 | / | 0.9
O=C(Nc1ccc(S(=O)(=O)NCc2ccco2)cc1)c1ccncc1 | 94* | 0.1 | 98* | 9 | 0
O/N=C1/CC/C(=N\O)c2nn(-c3ccccc3)nc21 | 15 | 0.9 | -8 | 20 | 1.1
CN(C)C(CNC(=S)Nc1ccccc1)c1cccnc1 (configuration not stated) | / | / | / | 3 | /
Cc1cc(C)c(C#N)c(SCC(O)CS(=O)(=O)Cc2ccccc2)n1 (configuration not stated) | 97* | 0 | 72* | 5 | 0.3
Cc1ccc(C)c(S(=O)(=O)c2c(N)n(/N=C/c3ccco3)c3nc4ccccc4nc23)c1 | 63* | 0.4 | 86* | 3 | 0.1
SMILES | CYP2C19 inhib | CYP2C19 act | CYP2C9 inh | Measles CPE | CYP2C9 activ
CNc1nc(CCN2C(=O)c3ccccc3C2=O)cs1 | 82* | 0.2 | 7 | 5 | 0.9
CC(=O)c1ccc(N2CCN(C(=O)C3CCC3)CC2)cc1 | 12 | 0.9 | 23 | 4 | 0.8
CC1Oc2ccccc2N(CC(=O)N(Cc2ccccc2)Cc2ccccn2)C1=O (configuration not stated) | 61* | 0.4 | 65* | 6 | 0.3
O=C(COc1ccccc1Br)c1ccc(O)cc1O | 66* | 0.3 | 62* | 20 | 0.4
COc1ccc(S(=O)(=O)Nc2cc(Sc3ncn[nH]3)c(O)c3ccccc23)cc1 | 97* | 0 | 94* | 19 | 0.1
Cc1ccc(S(=O)(=O)NCC2CCCO2)cc1[N+](=O)[O-] (configuration not stated) | / | / | / | 21 | /
CCOC(=O)c1c(C)[nH]c(C(=O)COC(=O)CCC2CCCC2)c1C | 47 | 0.5 | 82* | 4 | 0.2

Screening data from PubChem.
